Data: PubChem BioAssay AID686979 (National Center for Advancing Translational Sciences (NCATS), 2013)
The whole screen tested about 420,000 compounds, of which about 50,000 (12%) were called active. Roughly 26% stayed inconclusive and do not appear here. The entries come from a sample that favours actives as a whole. A call without a number means that no potency is given here. A number with no mark means an inactive call. Calls follow the shape of the dose curve; as a rule, active = well fitted inhibition curve with a large enough effect; inconclusive = small, poorly fitted or top-dose-only effect; inactive = flat fitted curve, though single readings scatter.

Experiment: qHTS for Inhibitors of human tyrosyl-DNA phosphodiesterase 1 (TDP1): qHTS in cells in presence of CPT; also: nearly all actives have a fitted effect of over 55% in size
Settings: chicken DT40 Tdp1-/-;hTDP1 cells + 20 nM CPT, ATP luminescence, 48 h; series mostly up to 46.2 µM
Procedure, shortened: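 Chicken DT40 Tdp1-/- cells complemented with human TDP1, 400 cells/well, exposed to compounds plus 20 nM camptothecin for at least 48 h at 37 C; viability read as ATP content by CellTiter-Glo luminescence.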
Potency is read from the fitted curve at half-maximal effect.

SMILES	Potency	activity change, negative = growth inhibition
FC(F)(F)c1nc(-c2ccccc2)ncc1-c1nnnn1-c1ccccc1	20.6 µM (active)	–
COc1ccc(S(=O)(=O)Nc2ccccc2C(=O)N2CCCC2)cc1C	inactive	–
COc1ccc(C(=NN)c2ccc(OC)cc2)cc1	inactive	–
CCCN1CCc2nc(N3CCN(C)CC3)ncc2C1	inactive	–
CC1CCN(CCCNC(=O)CN2C(=O)CSc3ccc(S(=O)(=O)N4CCCCC4)cc32)CC1	inactive	–
Cc1nc2ccccc2nc1N/N=C/c1ccc(O)cc1O	4.61 µM (active)	–
Cc1ccc(-c2nn(-c3ccccc3)cc2C(=O)NC2CCC(O)CC2)cc1 (centres undefined)	inactive	–
CCOC(=O)C(Cc1ccc(N)cc1)N1C(=O)c2ccccc2C1=O (centres undefined)	inactive	–
Cc1cc(C)cc(NC(=O)CCCc2nc(-c3ccccc3Cl)no2)c1	inactive	–
CC1(C)Cc2ccccc2-c2nnc(-c3cccc(O)c3)n21	inactive	–
CC1(C(=O)NS(=O)(=O)c2ccccc2)CCN1C(=O)Cc1ccc(-c2ccccc2)cc1 (centres undefined)	inactive	–
CCN(CC)CCCNC(=S)N(CCO)Cc1cc2cc3c(cc2[nH]c1=O)OCO3	inactive	–
CCN(CC)CCn1cnc2c1c(=O)n(CCOC(=O)c1cc(OC)c(OC)c(OC)c1)c(=O)n2C	inactive	–
CC(C)(C)c1ccc(C(CC(=O)O)NS(=O)(=O)Cc2ccccc2)cc1 (centres undefined)	inactive	–
CCOC(=O)C1=C(CNC2CCCCC2)NC(=O)NC1c1cc(C)ccc1C (centres undefined)	25.9 µM (active)	–
CN(c1ccccc1)S(=O)(=O)c1ccc(Cl)c(C(=O)OCC(=O)N2CCOCC2)c1	inactive	–
CN(C(=O)c1cccc(NC(=O)Cc2ccc(NC(=O)C3CCCN(C(=O)C4CC4)C3)cc2)c1)C1CC1 (centres undefined)	inactive	–
Cc1cccc(C(=O)NCc2nnc(SC(C)C(=O)Nc3nnc(C)s3)n2C)c1 (centres undefined)	inactive	–
Oc1ccc(N=Nc2nccs2)c(O)c1	10.3 µM (active)	–
COC(CNC(=O)Cn1ncc2ccsc2c1=O)OC	inactive	–
O=C(OCC(=O)N1CCCCCC1)c1ccc(Br)c(S(=O)(=O)N2CCOCC2)c1	inactive	–
Cc1ccc(-c2cc(C(=O)Oc3ccccc3Cl)no2)cc1C	inactive	–

SMILES	Potency	activity change, negative = growth inhibition
COc1ccc(Cl)cc1NC(=O)NCC1CCN(Cc2ccccc2F)CC1	inactive	–
Cc1cc(C)cc(CN2CCc3nnc(C(NS(C)(=O)=O)C(C)C)n3CC2)c1 (centres undefined)	inactive	–
COC(=O)Cc1csc(Nc2c(C)n(C)n(-c3ccccc3)c2=O)n1	inactive	–
COc1ccccc1OCC(=O)Nc1c2c(nn1-c1ccc(F)cc1)CS(=O)(=O)C2	inactive	–
COc1cccc(CN(C)CC(O)COC(c2ccccc2)c2ccccc2C)c1 (centres undefined)	20.6 µM (active)	–
COc1ccc(C)cc1N1C(=O)[C@@H]2C[C@H]1CN2Cc1cccc(OC)c1O	–	-12.7% [at 9.04 µM]
COc1ccc(OCCCC(=O)Oc2ccc(OC)cc2)cc1	inactive	–
Cc1ccc2nc(SCC(=O)N3CC(C)OC(C)C3)nc(=O)n2c1 (centres undefined)	inactive	–
CCC(NC(=O)c1cc(COc2ccc(F)c(F)c2)on1)c1ccncc1 (centres undefined)	20.6 µM (active)	–
CCc1cccc(C)c1NS(=O)(=O)c1c(C)nc2sccn2c1=O	inactive	–
COc1ccc(/C=N/Nc2nc3ccccc3o2)cc1OC	inactive	–
CCCc1nnc(SCC(=O)N2C(C)CCCC2C)n1CC (centres undefined)	inactive	–
COc1ccc(CNC(=O)Cn2nnc(-c3ccccc3F)n2)cc1	inactive	–
O=C1N[C@@H](c2ccccc2)COC(=O)[C@H](Cc2ccc(F)cc2)C/C=C\C[C@@H]1CC(=O)N(CCO)Cc1ccccc1	23.1 µM (active)	–
COc1cccc2c1C(=O)c1c(O)c3c(c(O)c1C2=O)CC(O)(C(C)=NNC(=O)c1ccc(Cl)c(Cl)c1)CC3OC1CC(N)C(O)C(C)O1 (centres undefined)	0.164 µM (active)	–
COc1ccccc1NC(=O)/C=C/C(N)=O	2.06 µM (active)	–
COc1cc(OC)c(NS(=O)(=O)c2cn(C)cn2)cc1Cl	inactive	–
Cc1ccc(SCc2c(C(=O)N/N=C/C3CC=CCC3)nnn2-c2nonc2N)cc1 (centres undefined)	inactive	–
CCS(=O)(=O)c1ccc(C(=O)NC)c(Cl)c1Cl	inactive	–
COC(=O)c1ccc(NC(=O)C23CC4CC(C2)CC(n2cnc(Cl)n2)(C4)C3)cc1	20.6 µM (active)	–
O=C(Nc1nnc(S(=O)(=O)N2CCCc3ccccc32)s1)c1cccc(F)c1	16.4 µM (active)	–
COc1ccc2cc(-c3nc(Cl)c4c5c(sc4n3)CC(C)CC5)c(=O)oc2c1 (centres undefined)	inactive	–

SMILES	Potency	activity change, negative = growth inhibition
Cc1cccc(Cn2c(=O)n(CCC(=O)NCCc3ccc(Cl)cc3)c(=O)c3sccc32)c1	inactive	–
Cc1cccc(C(=O)OCC(=O)NCC(C)C)c1O	inactive	–
C=CCn1cc(C(=O)NCc2ccc(Cl)cc2)c(=O)c2cc(S(=O)(=O)N(CC)CC)ccc21	20.6 µM (active)	–
Cc1nnc(NC(=O)Cn2c(=O)sc3ccccc32)s1	inactive	–
CCc1ccc(OCC(=O)OC(C)C(=O)NC2CC2)cc1 (centres undefined)	inactive	–
CC(C)(C)C(=O)Nc1ccc(-c2cn3cccnc3n2)cc1	inactive	–
Cc1ccc2nc(NC(=O)c3nc(SCc4ccccc4F)ncc3Cl)sc2c1	inactive	–
CCOC(=O)c1c(S(=O)(=O)NCC(=O)Nc2ccc(C)cc2)c(C)n(C)c1C	inactive	–
COc1ccc(N(CC(=O)NCC2CCCO2)C(=O)CCC(=O)Nc2nccs2)c(OC)c1 (centres undefined)	inactive	–
COc1ccc(C(=O)C2CCCN(Cc3cccn3-c3ccccn3)C2)c(C)c1 (centres undefined)	20.6 µM (active)	–
CCN1CCN(C(=O)Cn2nc(C)n3c(cc4c(OC)cccc43)c2=O)CC1	inactive	–
CC1(C(=O)NS(=O)(=O)c2ccccc2Cl)CCN1C(=O)c1cccc(F)c1 (centres undefined)	inactive	–
CCOC(=O)C1=C(CSc2nccn2C)NC(=O)NC1c1ccc(OC)cc1 (centres undefined)	inactive	–
O=S(=O)(NCc1ccccc1)c1ccc(S(=O)(=O)N2CCCC2)cc1	inactive	–
CCOC(=O)c1cc(-c2sc(NC(=O)c3ccccc3)nc2C)n(Cc2ccccc2)n1	16.4 µM (active)	–
COc1cc(C2C(C(=O)c3cccs3)=C(O)C(=O)N2CCN2CCOCC2)ccc1OCCC(C)C (centres undefined)	inactive	–
CSc1ncc(Sc2ccccc2)c(C(=O)O)n1	inactive	–
CCOc1ccc(NC(=O)c2cn(C3CCCCC3)c(=O)c3c2c2ccccc2n3C)cc1	inactive	–
CCS(=O)(=O)N1CCN(C(=O)c2cccs2)CC1	inactive	–
CC1CCCN(C(C(=O)Nc2ccc(C(C)C)cc2)c2ccc3c(c2)OCO3)C1 (centres undefined)	18.4 µM (active)	–
